# Source: PubChem
# In the library only some 32% were active in any assay of this set; here they are far more common.
# PostGolgi ctrl – growth of the yeast control strain, post-Golgi counter-screen; efflux-deficient yeast background strain, growth absorbance A615, 16 h; inhibition, % at 10 µM; 98,000 tested, 5% active
# CYP2C19 act – cytochrome P450 2C19 (human) activation; 96,000 tested, under 10 active; P33261; activation factor at 5 µM; recombinant CYP2C19, luciferin-H EGE luminescence; hits give high values; 0 = fully inhibited enzyme, 1 = untreated enzyme;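 active = activation factor of at least 2 at 5 µM in the primary screen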
# CYP2C19 inhib – human CYP2C19 inhibition; P33261; CYP2C19 Supersomes, luciferin-H EGE luminescence, 30 min; inhibition, % at 5 µM; 96,000 tested, 21% active; AID 778;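 active = CYP2C19 inhibition above a set limit at 5 µM in the primary screen, cut at about 50% in these data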
# CYP2C9 act – increases human cytochrome P450 2C9 activity. P11712. recombinant CYP2C9, luciferin-H conversion, luminescence; hits give high values; factor 1 = untreated enzyme, 0 = blocked. activation factor at 5 µM. 96,000 tested, 1.4% active;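 active = activation factor of 2 or more for CYP2C9 at a 5 µM dose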
# Target sequence (P11712 whole entry, looked up): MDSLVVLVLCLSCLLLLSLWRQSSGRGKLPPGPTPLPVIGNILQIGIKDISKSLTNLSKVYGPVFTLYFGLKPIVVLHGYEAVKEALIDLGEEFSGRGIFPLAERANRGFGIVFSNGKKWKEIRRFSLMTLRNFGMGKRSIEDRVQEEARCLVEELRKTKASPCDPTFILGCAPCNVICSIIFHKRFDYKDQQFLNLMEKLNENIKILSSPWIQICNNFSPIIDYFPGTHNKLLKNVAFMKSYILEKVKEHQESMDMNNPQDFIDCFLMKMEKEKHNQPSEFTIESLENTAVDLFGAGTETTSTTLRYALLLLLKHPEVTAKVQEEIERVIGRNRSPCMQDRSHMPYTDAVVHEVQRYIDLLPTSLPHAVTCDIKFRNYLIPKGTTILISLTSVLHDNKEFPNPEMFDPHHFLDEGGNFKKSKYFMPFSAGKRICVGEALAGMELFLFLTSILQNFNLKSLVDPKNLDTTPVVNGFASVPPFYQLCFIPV
# CYP2C9 inhib – inhibitors of human CYP2C9. P11712. CYP2C9 Supersomes, luciferin-H conversion, luminescence. inhibition, % at 5 µM. 96,000 tested, 20% active. AID 777;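 active = blocking of liver enzyme CYP2C9 beyond about 50% at 5 µM, limit read from the data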
# PostGolgi yeast – growth inhibition of a yeast mutant, post-Golgi transport screen; post-Golgi transport phenotypic cell assay; inhibition, % at 10 µM; 98,000 tested, 0.9% active;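 note: yeast cells grown in 1536-well plates; yeast grown about 18 h at 30C before absorbance read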
# Numbers stand for hits; - = inactive; . = no result given. Cut-off read from the data, not from the text of the source, unless noted: active = inhibition above about 30%; inactive = the rest.
SMILES,PostGolgi ctrl,CYP2C19 act,CYP2C19 inhib,CYP2C9 act,CYP2C9 inhib,PostGolgi yeast
Cn1c(C(=O)N2CCN(Cc3ccccc3)CC2)cc2c(=O)n(C)c3ccccc3c21,-,-,-,-,-,-
NNC(=O)COc1ncn(-c2ccccc2)n1,-,-,-,-,-,-
Cc1ccc(N2CC(C(=O)N3CCCc4ccccc43)CC2=O)cc1 (centres undefined),-,-,68.2,-,96.3,-
Nc1nc2n(n1)C(c1cccc(Cl)c1)CC(c1ccc(F)cc1)N2 (centres undefined),-,-,89,-,-,-
COc1ccc(NC2=NCC(=O)N2c2ccccc2)c(OC)c1,-,-,64,-,52,-
C=CCNC(=O)NC(=O)COC(=O)c1cccnc1SC,-,-,-,-,-,-
N=c1nc(N)nc2n1NC(c1ccc(F)cc1)=CS2,-,-,-,-,-,99.4
COc1ccc(C(C(=O)NC2CCCCC2)N(C(=O)Cc2c[nH]c3ccccc23)c2ccc(NC(C)=O)cc2)cc1OC (centres undefined),-,-,-,-,-,-
COc1ccc(Nc2nnc(Cc3ccc(Cl)cc3)c(=O)[nH]2)c(OC)c1,-,-,-,-,62,-
COc1cc2c(cc1OC)C(c1cc3cc(OC)c(OC)cc3[nH]c1=O)N(C(=O)C1CC1)CC2 (centres undefined),-,-,-,-,61,-
COc1ccc(CSc2nnc(N)s2)cc1F,-,-,69,-,-,-
O=C(CSc1nnc(-c2ccco2)o1)NC1CCCCCC1,-,-,75,-,-,-
Cc1cc(NC(=O)CSc2nccn2-c2ccc(F)cc2)no1,-,-,68.8,-,-,-
O=C(Nc1nc2ccccc2n1CCOc1ccc(Cl)cc1)c1ccco1,49,-,-,-,-,-
O=c1cc(CN2CCN(c3ccccc3F)CC2)c2cc3c(cc2o1)CCCC3,-,-,-,-,-,-
CCOC(=O)CN1C(=O)C(O)(C2CCc3ccccc3C2=O)c2ccccc21 (centres undefined),-,-,73,-,-,-
COC(=O)Cn1c(=NC(=O)CSCC(=O)NC2CCCCC2)sc2cc(OC)ccc21,-,-,-,-,-,-
O=C(CCN1CCCCC1)NCC1OCCc2ccccc21 (centres undefined),-,-,86,-,-,-
COc1ccc(CCNC(=O)c2nnn(-c3ccc4c(c3)OCCO4)c2N)cc1OC,-,-,-,-,-,-
CC(C)(C)c1cc(C(F)(F)F)nc(SCCCNC(=O)c2ccco2)n1,-,-,92,-,88,-
CC1CN(S(=O)(=O)c2ccc(NC(=O)c3ccco3)cc2)CC(C)O1 (centres undefined),-,-,-,-,-,-
CC(=O)OCCCN1c2ccccc2Nc2nnc(-c3ccccc3)cc21,-,-,61,.,.,-
COc1ccc2[nH]c(=O)c(CN(CCO)S(=O)(=O)c3c(C)ccc4nsnc34)cc2c1,-,-,-,-,-,-
COc1ccc(C2=NOC(C(=O)Nc3cc(Br)ccc3O)C2)cc1OC (centres undefined),-,-,-,-,-,-
CCOc1ccc(-c2nnn(CC(=O)c3ccc4c(c3)OCCO4)n2)cc1OCC,-,-,-,-,-,-
SMILES,PostGolgi ctrl,CYP2C19 act,CYP2C19 inhib,CYP2C9 act,CYP2C9 inhib,PostGolgi yeast
COc1ccc(C(C(=O)NC2CCCC2)N2CCc3ccccc32)cc1 (centres undefined),-,-,-,-,-,-
Cc1cc(C)cc(NC(=O)Nc2ccc3c(c2)N(C)C(=O)CS3)c1,-,-,-,-,-,-
Cc1ccc(CN(C(=O)Cn2nnc3ccccc32)C(C(=O)NCc2ccco2)c2cccs2)cc1 (centres undefined),-,-,73,-,-,-
COc1ccc(S(=O)(=O)N2Cc3ccccc3CC2C(=O)Nc2nccs2)cc1 (centres undefined),36,-,93,.,.,-
c1csc(CNc2nc3ccccc3n2CCN2CCOCC2)c1,-,-,-,-,51,-
COc1cccc(NC2=NC3(CCCCC3)N=C(N)N2)c1,-,-,-,-,-,-
COc1ccc(NC(=O)C2C3C=CC(C3)C2C(=O)NCc2ccco2)cc1 (centres undefined),-,-,66.9,-,-,-
O=C1CCCN1c1ccc(S(=O)(=O)Nc2ccc3c(c2)OCCO3)cc1,-,-,-,-,-,-
CCSc1nc2ccccc2n1Cc1nc(N)nc(N(C)C)n1,-,-,90,-,66,-
Cn1c(=O)c2c(nc(CN3CCN(Cc4ccccc4)CC3)n2Cc2ccc(Cl)cc2)n(C)c1=O,-,-,-,-,51,-
CCOc1ccccc1NC1=C(Cl)C(=O)N(Cc2ccccc2)C1=O,32.5,-,52.3,-,70.4,-
CC(C)NC(=O)CC(c1ccccc1)c1cc(Br)ccc1O (centres undefined),-,-,95,-,90,-
CCOc1ccc(S(=O)(=O)Nc2ccccn2)c2ccccc12,-,-,-,-,-,-
CC(C)n1c(CNC(=O)c2ccccc2)nc2ccccc21,-,-,86,-,-,-
CC(Sc1ccccc1)C(=O)Nc1ccc(N2CCOCC2)cc1 (centres undefined),-,-,-,-,-,-
COC(=O)c1cc(Br)c(=O)n(CCc2ccccc2)c1,-,-,61.6,-,-,-
Cc1ccc(C)c(S(=O)(=O)N2CCC(c3nc4c(nnn4Cc4ccc(F)cc4)c(=O)[nH]3)CC2)c1,-,-,-,-,94,-
O=C(CN(C1CCCCC1)S(=O)(=O)c1ccc(Cl)cc1)N1CCOCC1,-,-,-,-,-,-
O=C(Nc1nccs1)c1sc2ccccc2c1Cl,-,-,-,-,-,-
O=c1[nH]c2c(s1)C(c1ccccc1)C1C3CCC(C3)C1S2 (centres undefined),-,-,-,-,-,-
COc1ccc(Cn2c(CCC(=O)Nc3ccc(C)cc3)nc3cccnc32)cc1,-,-,61,-,-,-
CCn1c(NC(=O)c2cccs2)c(-c2cccs2)c(=O)c2ccccc21,-,-,-,-,93.4,-
COc1nc(N/N=C/c2ccccc2F)nc(N2CCCCC2)n1,-,-,-,-,-,-
Cc1ccc(NC(=O)CSc2nnc(-c3ccncc3)o2)cc1,-,-,98,-,51,-
Cc1ccc(SCCNC(=O)c2cccc([N+](=O)[O-])c2C)cc1,-,-,-,-,-,-
C=CCNS(=O)(=O)c1ccc2nsnc2c1,-,-,-,-,-,-
CCCC(=O)Nc1cccc(NC(=O)c2ccccc2Br)c1,-,-,-,-,-,-
CCSc1nc2ccccc2n1CC(N)=O,-,.,.,.,.,-
O=C1Nc2cc(Cl)c(Cl)cc2N(O)N1c1ccc(Cl)cc1,-,-,-,-,-,-
